Source: PubChem (The Scripps Research Institute Molecular Screening Center)
PLC-beta3 inh: inhibitors of human phospholipase C beta3 | Purified PLC-beta3, fluorogenic substrate, fluorescence | Q01970 | inhibition, % at 12.2 µM | actives 0.18% (n = 370,000);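 also: 0% = median of compound wells on plate and 100% = full blocker control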
UHRF1 binding: UHRF1 methyl-DNA binding inhibition | Q96T88 | UHRF1 binding to methylated oligo, TR-FRET | inhibition, % at 4.4 µM | actives 0.75% (n = 370,000); in the data active = inhibition above about 21%;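 also: UHRF1 SRA domain binding a hemimethylated CpG hairpin DNA probe; 0% = median of test compound wells and 100% = reference inhibitor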
MBD2 inh: MBD2-methylated oligo binding inhibition | TR-FRET, MBD2 binding to methylated oligonucleotide | Q9UBB5 | inhibition, % at 4.4 µM | AID 686964 | actives 0.31% (n = 370,000); in the data active = inhibition above about 13%
Target sequence (Q9UBB5 whole entry, looked up): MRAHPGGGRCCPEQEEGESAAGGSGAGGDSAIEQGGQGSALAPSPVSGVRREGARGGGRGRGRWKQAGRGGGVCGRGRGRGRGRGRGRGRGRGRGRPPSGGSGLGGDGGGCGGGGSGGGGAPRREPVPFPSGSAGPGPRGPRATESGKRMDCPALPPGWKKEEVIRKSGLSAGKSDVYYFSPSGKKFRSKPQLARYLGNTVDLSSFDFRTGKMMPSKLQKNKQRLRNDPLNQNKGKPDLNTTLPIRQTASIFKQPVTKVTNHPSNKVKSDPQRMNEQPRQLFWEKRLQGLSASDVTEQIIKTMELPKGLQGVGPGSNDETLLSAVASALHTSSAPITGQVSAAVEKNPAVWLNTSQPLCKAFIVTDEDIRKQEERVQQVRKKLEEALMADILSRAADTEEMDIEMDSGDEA
LEDGF integ inh: blocks HIV-1 LEDGF/p75-dependent DNA integration | TR-FRET IN-LEDGF/p75 DNA integration, Eu/Cy5 | inhibition, % at 3.7 µM | actives 0.64% (n = 370,000) | AID 743269;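 active = inhibition above the screen-wide mean plus 3 SD, cut at about 13% in these data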;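 also: signal is the Cy5 over europium emission ratio at 671 and 618 nm; 0% = plate median of compound wells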
PLCg1 inh: blocks human PLC-gamma1 enzyme activity | P19174 | purified PLC-gamma1, fluorogenic substrate, fluorescence | inhibition, % at 12.2 µM | actives 0.84% (n = 370,000) | AID 720700; in the data active = inhibition above about 9.5%
PLCg1 ctr: inhibits human PLC-gamma1 in PLC-beta3 counter-screen; shares compounds with PLCg1 inh; purified PLC-gamma1, fluorogenic substrate, fluorescence; inhibition, % at 12.3 µM; actives 3.1% (n = 3,300); AID 743258; in the data active = inhibition above about 9.5%
PLCb3 confirm: confirmation of human PLC-beta3 inhibitors. shares compounds with PLCg1 inh. purified PLC-beta3, fluorogenic substrate fluorescence. inhibition, % at 12.3 µM. actives 1% (n = 3,300)
Starred values were filed as active, the others as inactive; i = inactive; x = not tested or not shown. The list is not random: actives were taken first. Their share in the collection is about 2.3%. Rule as the data show it, unless noted: active = inhibition above about 11%; inactive = the rest.

SMILES | PLC-beta3 inh | UHRF1 binding | MBD2 inh | LEDGF integ inh | PLCg1 inh | PLCg1 ctr | PLCb3 confirm
CCOCCCNC(=O)/C(C#N)=C/c1ccc(Cl)c([N+](=O)[O-])c1 | 2 | -1 | -2 | -1 | 0 | x | x
O=C1[C@H]2C[C@@]3(n4ccc5ccccc54)c4ccccc4N(S(=O)(=O)c4ccccc4)[C@H]3N2C(=O)CN1Cc1ccccc1 | -3 | 2 | 1 | 5 | -4 | x | x
COC(=O)CCC(C)C1CCC2C3CCC4CC(O)CCC4(C)C3=CC(=O)C12C (configuration not stated) | 11* | 0 | 0 | 3 | 2 | -4 | -3
COc1cccc(C(=O)Nc2ccc(-n3nncc3C(C)(C)C)cc2)c1 | 12* | 2 | 0 | 0 | 9 | -151 | 4
CN(C(=O)CC1C(=O)NCCN1C/C=C/c1ccccc1)C1CCOCC1 (configuration not stated) | -6 | 3 | 3 | 2 | 0 | x | x
Oc1ccc2[nH]cc(CCc3ccccc3)c2c1-c1ccccc1 | -6 | 2 | 0 | -3 | -2 | x | x
COc1ccc(CNCCC(c2ccc(OC(C)C)cc2)c2ccccc2OC)cc1 (configuration not stated) | 0 | -4 | 1 | 1 | 8 | x | x
CCC(C)NC(=O)CSc1nc2c(sc3ccccc32)c(=O)n1CCCN1CCOCC1 (configuration not stated) | 3 | 1 | -5 | 4 | 9.9* | -3 | 0
COC(=O)c1sc(S(=O)(=O)N2CCCCC2)c(C(=O)OC)c1C | 0 | -2 | 0 | 2 | 3 | x | x
CCn1c(COc2ccc(Cl)cc2)nnc1SCC(=O)Nc1ccc(Oc2ccccc2)cc1 | 1 | 10 | 2 | -2 | -2 | x | x
COc1ccc(CCN(C)C2CCCN(C(=O)CCC(F)(F)F)C2)cc1OC (configuration not stated) | -8 | 6 | -8 | 0 | 9.6* | -1 | -3
CC1CCCN(c2nc(NCc3ccco3)nc(N)c2[N+](=O)[O-])C1 (configuration not stated) | 3 | 0 | -11 | 5 | 16* | 0 | 3
O=C(CCN1C(=O)c2ccccc2C1=O)N1CCN(Cc2ccccc2)CC1 | -4 | 0 | 4 | -1 | -1 | x | x
CCC(NC(=O)c1ccc2c(ccn2Cc2cccc(-c3ccc(C(=O)O)cc3)c2)c1)c1ccccc1 (configuration not stated) | -5 | 5 | 3 | 3 | 5 | x | x
Cc1cc(C)n(CC(=O)NNC(=O)C2CC(=O)N(Cc3ccccc3Cl)C2)n1 (configuration not stated) | 0 | -2 | 1 | 3 | 12* | -4 | 1
COc1ccc(C(=O)O/N=C(\N)Cc2ccc([N+](=O)[O-])cc2)c(OC)c1 | -9 | 5 | 4 | -4 | 10* | -51 | -46
Cc1cc(N2CCN(CCO)CC2)n2nc(C)nc2n1 | -7 | -4 | -3 | 4 | -4 | x | x
O=C(CSc1nnc(-c2ccc(Cl)cc2)n1-c1ccccc1)NN=Cc1c[nH]c2ccccc12 | 3 | 0 | 2 | 3 | 7 | x | x
COc1ccc([N+](=O)[O-])cc1NC(=O)C(C)c1ccccc1 (configuration not stated) | 3 | -2 | 3 | -1 | 4 | x | x
O=C(CSc1nnc(-c2cccnc2)n1-c1ccccc1)c1ccccc1Cl | -7 | -1 | 0 | 0 | -1 | x | x
S=c1nc(C23CC4CC(CC(C4)C2)C3)[nH][nH]1 | 7 | 5 | -2 | 5 | 12* | -3 | 1
CC(C)[C@@H](C)/C=C/[C@@H](C)[C@H]1CC[C@@H]2[C@]1(C)CCC1[C@]23C=C[C@]2(C[C@@H](O)CC[C@]12C)N(c1ccc(Br)cn1)O3 (some centres not stated) | -6 | 0 | -1 | 3 | 9.9* | -1 | 1
CN1CCN(C(=O)CN(CCc2ccccc2)S(C)(=O)=O)CC1 | 1 | 4 | 0 | -3 | 0 | x | x
CCC12CN3CC(CC)(CN(C1)C3c1ccc([N+](=O)[O-])o1)C2=O (configuration not stated) | 7 | 3 | 10 | -3 | 11* | -4 | 0
COc1ccccc1C=NNC(=O)CSc1nc2ccccc2n1Cc1ccc(Cl)cc1 | 2 | 0 | -1 | -3 | 1 | x | x
SMILES | PLC-beta3 inh | UHRF1 binding | MBD2 inh | LEDGF integ inh | PLCg1 inh | PLCg1 ctr | PLCb3 confirm
COc1cc(/C=N/NC(=O)c2cccs2)ccc1OCc1ccccc1 | -41 | 3 | 7 | 6 | -25 | x | x
COc1ccc(NC2CCCN(C(=O)CCc3cn[nH]c3)C2)cc1 (configuration not stated) | -9 | 3 | 0 | -13 | 10* | -3 | 3
Cc1cc(N2CCOc3ccccc32)nc2ccccc12 | -222 | 5 | 2 | 2 | -161 | x | x
O=S(=O)(Nc1nc2ccccc2s1)c1ccc(Cl)s1 | -5 | -3 | -5 | 3 | -3 | x | x
Cc1ccc2nc3n(c(=O)c2c1)-c1ccccc1C(=O)NC3Cc1ccc(O)cc1 (configuration not stated) | 5 | 3 | -5 | -3 | 10* | -6 | -7
O=C(NNC(=O)c1ccncc1)Nc1ccc(N=Nc2ccccc2)cc1 | 0 | 0 | -2 | 6 | 12* | 7 | 9
COc1ccc(C(CC(=O)N2CCCC2)C(C)C)cc1 (configuration not stated) | 4 | -2 | -3 | -3 | 2 | x | x
CC1C(c2ccccc2)OCCN1C(=S)NC(=O)c1ccccc1 (configuration not stated) | 15* | 0 | -9 | 1 | 1 | -6 | -1
C=CCN1[C@H](C)COc2cccc(F)c2S1(=O)=O | -2 | 4 | 1 | 6 | 6 | x | x
COc1c(OC(C)=O)ccc(/C=C/c2ccc3ccccc3n2)c1[N+](=O)[O-] | 6 | 4 | -1 | -2 | 14* | 1 | -21
CS(=O)(=O)N(CC(=O)NCCc1ccccc1)c1cccc([N+](=O)[O-])c1 | -1 | -3 | 1 | 4 | 2 | x | x
COC(=O)c1ccc(-c2ccc3c(c2)[C@]2(CCC[C@@H](O)[C@@H]2NC(=O)CCc2ccccc2)C(=O)N3Cc2ccccc2)cc1 | -53 | 4 | 7 | -1 | -28 | x | x
CC(C)C(=O)N1CC[C@H]2[C@H](CCCN2Cc2ccccc2)C1 | -3 | -3 | 3 | 1 | 0 | x | x
CCOc1nc(Nc2ccc([N+](=O)[O-])cc2)nc(NC(C)(C)C)n1 | 2 | 5 | 0 | -1 | 9.8* | -3 | 1
CS(=O)(=O)N1CCC[C@]2(CC[C@@H](CCC#N)O2)C1 | 2 | 0 | -5 | -5 | -1 | x | x
CCCOc1ccc(C2C(=O)N(C3CCCCC3)CC(=O)N2C2CC2)cc1OC (configuration not stated) | -1 | 2 | -3 | 2 | 13* | -6 | -3
COC(=O)[C@]12C[C@H](CC(=O)N3CCCC3)C(=O)N(Cc3cccc4ccccc34)C1=C[C@H](COCc1ccccc1)O[C@@H]2C | 3 | 2 | 2 | 4 | 9.5* | 4 | 7
